The structures appear in SMILES notation. Compounds without any hit were thinned out: in the full panel of roughly 83,000, 20% have a hit.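 Negative percent growth values reflect cell death: -40 means 40% of the cells present at the start died, and -100 means all died.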 Values without a mark were called inactive. Activity calls are given as the source filed them. How the source made its calls: active means growth percent below 10; inactive means the rest.

Holding throughout (assay): NCI-60 one-dose screen, 48 h (100 = growth as untreated, 0 = no growth, -100 = all killed)
Assay [1] concerns HCT-15 colon. The following applies: 10 µM unless noted.
Assay [2] concerns SNB-75 CNS. The following applies: 10 µM.
In assay [3] the test system is SNB-19 CNS. The following applies: 10 µM unless noted.
Assay [4] concerns U251 CNS. Particulars: 10 µM unless noted.
Assay [5] deals with PC-3 prostate. The following applies: 10 µM unless noted.
For assay [6], the system named is SK-MEL-5 melanoma. Particulars: 10 µM unless noted.
In assay [7] the test system is UACC-62 melanoma. The following applies: 10 µM unless noted.
Assay [8] relates to LOX IMVI melanoma. Particulars: 10 µM unless noted.
Assay [9] has as its system SK-MEL-28 melanoma. Particulars: 10 µM unless noted.
In assay [10] the test system is EKVX NSCLC. Particulars: 10 µM unless noted.
The test system of assay [11] is SN12C renal. The following applies: 10 µM unless noted.
Assay [12] has as its system UO-31 renal. The following applies: 10 µM unless noted.
For assay [13], the system named is TK-10 renal. The following applies: 10 µM unless noted.
Assay [14] has as its system ACHN renal. Particulars: 10 µM unless noted.
In assay [15] the test system is A498 renal. The following applies: 10 µM unless noted.
In assay [16] the test system is CCRF-CEM leukemia. The following applies: 10 µM unless noted.
In assay [17] the test system is MOLT-4 leukemia. The following applies: 10 µM unless noted.
For assay [18], the system named is CAKI-1 renal. Particulars: 10 µM unless noted.
In assay [19] the test system is SK-MEL-2 melanoma. Particulars: 10 µM unless noted.

As for `CCOC(=O)C1=C(C)NC(C)=C(C(=O)OCC)C1(C)C`, the growth was 101% in assay [1]; 87.3% in [2]; 98.1% in [3]; 107% in assay [4]; 98.2% in assay [5]; 97.7% in [6]. Also, the growth in [7] is 98.7%; in assay [8] it was 104%; in [9], 102%; in assay [10], 108%; in assay [11], 97%; in assay [12] it was 100%. Also, the growth in [13] was 109%; in assay [14] it was 106%; in [15], 108%; in assay [16], 94.4%; in assay [17], 97%.

Take `CC(=O)Nc1scc[n+]1Cc1ccccc1`: the growth was 101% in assay [1]; 106% in [2]; 110% in assay [3]; 106% in assay [4]; 94.2% in [5]; 117% in assay [6]. Further, the growth in assay [7] was 114%; in [8], 87.9%; in assay [9], 109%; in assay [10] it was 103%; in assay [11] it was 111%; in [12] it was 91.1%. The growth in assay [13] is 113%; in assay [14], 107%; in [18], 87.4%; in assay [15] it was 112%; in [16], 90.1%; in assay [17], 94.1%.

Regarding `CCC(C)/C(=C\C#N)NCCCN/C(=C/C#N)C(C)CC` (stereo not drawn), the growth is 97% in assay [1]; 92.1% in [2]; 109% in assay [3]; 104% in [4]; 89.4% in assay [5]; 108% in assay [6]. In addition, the growth in assay [7] is 104%; in assay [8], 93.7%; in assay [9], 111%; in [10], 101%; in [11], 99.7%; in assay [12], 82.4%. Moreover, the growth in assay [13] is 119%; in assay [14], 97.1%; in assay [18], 96.5%; in assay [15], 124%; in [16] it was 97.4%; in assay [17] it was 99.4%.

For `CC(C)OC(=O)N1CCOCC1`, the growth in assay [1] was 101%; in assay [2], 86%; in assay [3], 98.5%; in assay [4], 101%; in assay [5], 86.9%; in assay [6], 106%. Besides, the growth in [7] is 98.6%; in assay [8], 102%; in assay [9] it was 101%; in [19], 101%; in [10], 126%; in assay [11] it was 97.7%. Also, the growth in assay [13] was 101%; in assay [18] it was 105%; in assay [15] it was 90.3%; in assay [16], 102%; in assay [17], 110%.

As to `C=C1CCC2C3(C)COC(c4ccccc4)OC3CCC2(C)C1/C=C/C1=CCOC1=O` (stereo not drawn), the growth in [1] was 45.6%; in assay [2], 51.7%; in assay [3], 71.8%; in assay [4], 40.1%; in [5], 26.6%; in assay [6], 76.5%. For the same compound, the growth is 58.8% in [7]; 16.1% in assay [8]; 98.1% in assay [9]; 51.3% in assay [19]; 96.1% in assay [10]; 24% in assay [11]. The growth in assay [12] was 52.6%; in [13], 61.3%; in assay [14], 71.3%; in [15] it was 106%; in assay [16] it was -46.7% (active); in assay [17], 45.5%.

Take `COc1ccc(C(=O)c2cc(OC)c3c(c2)OCO3)cc1O`: the growth in assay [1] is 19.1%; in [2] it was 30.6%; in assay [3], 41%; in assay [4] it was 27.9%; in [5], 29.4%; in assay [6] it was -52% (active). For the same compound, the growth is 43.6% in assay [7]; 26.7% in assay [8]; 65.6% in assay [9]; 71.7% in assay [19]; 58.4% in [10]; 31.4% in assay [11]. For the same compound, the growth in assay [12] was 46.6%; in assay [13] it was 66%; in assay [18], 55.5%; in [15], 61.9%; in assay [17], 17.8%.

With `O=C([O][Sn]([O]C(=O)c1ccccn1)([c]1ccccc1)[c]1ccccc1)c1ccccn1`, the growth in assay [1] is 81.7%; in assay [2], 49.3%; in assay [3], 105%; in [4] it was 86.3%; in assay [5] it was 93.1%; in assay [6], 84.3%. For the same compound, the growth in assay [7] is 83%; in assay [8], 50.6%; in assay [9] it was 98.1%; in [10] it was 92.2%; in assay [11], 91.3%; in [12], 82.4%. The growth in assay [13] is 30.1%; in assay [14], 100%; in [18], 76.5%; in assay [15] it was 101%; in assay [16] it was 18.1%; in assay [17], 88.3%.

In the case of `COc1ccc2c(c1)[nH]c(=O)c1c3cccc(F)c3cn21`, the growth in assay [1] was 9.78% (active); in [2], 76.2%; in assay [3], 39.1%; in assay [4], 0.931% (active); in assay [5], 2.38% (active); in assay [6], 27.6%. Also, the growth is 40.3% in assay [7]; 38.8% in [8]; 61.4% in assay [9]; 63.3% in assay [19]; 46.8% in assay [10]; 39.3% in assay [11]. Besides, the growth in assay [12] is 33.1%; in [13] it was 46.8%; in assay [14], 37.7%; in [15], 59.3%; in assay [16], -17.5% (active); in [17] it was 36.3%.

Regarding `Cc1ccc(S(=O)(=O)C2=C3C(=C(c4ccccc4)c4ccccc43)CN(S(=O)(=O)c3ccc(C)cc3)C2)cc1`, the growth is 39% in [1]; 56.1% in assay [2]; 82.1% in [3]; 38.4% in assay [4]; 30.1% in assay [5]; 81.9% in [6]. For the same compound, the growth in assay [7] was 36.9%; in assay [8], -76.5% (active); in [9], 88%; in [19] it was 36.8%; in assay [10], 77.9%; in assay [11] it was 55.3%. Further, the growth is 32.3% in [12]; 43.3% in [14]; 87.5% in [15]; -7.65% (active) in [16]; -6.7% (active) in assay [17].

The record behind these values is PubChem BioAssay (NCI).
